From PubChem BioAssay AID2315 (National Center for Advancing Translational Sciences (NCATS), 2010) come the findings set out here.

About 27,000 (9.3%) of roughly 290,000 compounds were called active. This is one part of a sample in which actives are shown more often than they occur. Unmarked numbers belong to inactive results. Rule as the data show it: active = inhibition mostly above about 28% (no sharp cut-off); inactive = mostly below about 43%.

In general, inhibition refers to the change of the read-out against control, counted positive when it falls.

The test can be described thus: A qHTS for Small Molecule Inhibitors of Shiga Toxin. Also: 0% is about no effect. To be noted: Vero cells, Shiga toxin protein synthesis inhibition reporter; at 38.7 µM, hits give high values. A general note: In qHTS, concentration-response curves come from the screen itself.
Consider `O=C(CCN1C(=O)[C@@H]2Cc3ccccc3CN2C1=O)NCCc1ccccc1`, for which the inhibition was -8.8%.
The figure for `O=C(O)c1ccc(N/N=C/c2ccc3ncccc3c2)cc1` is 45.9% (active); for `COc1ccc(/C=C/C(=O)c2cc(Br)ccc(=O)c2O)cc1` it is 7.73%.
For `Cc1ccc(Cn2cc(C(=O)NN)c(=O)c3ccc(F)cc32)cc1`, the inhibition is -5.32%.
The figure for `Cc1nn(C)cc1S(=O)(=O)N1CCN(c2ccc(F)cc2)CC1` is -28%.
Next, `CCn1c(COc2ccccc2)nnc1SCC(=O)Nc1ccc2c(c1)OCCO2`: 4.75%; `CC(C)CN(C(=O)c1cccc(S(=O)(=O)N2CCCCC2)c1)C1CCS(=O)(=O)C1` (configuration not stated): -6.54%; `CN1CCN(Cc2c(O)ccc3c2oc(=O)c2ccccc23)CC1`: 23.3%.
Next, `Cc1nc2ccc(NC(=O)N3CCC(c4ccccc4)C3)cc2nc1C` (configuration not stated): 2.35%.
As for `COCCNC(=O)c1ccc(N2CCC3(CC2)OCCO3)c([N+](=O)[O-])c1`, the inhibition was 7.01%.
Next, `OC(COc1ccc2ccccc2c1)Cn1cncn1` (configuration not stated): 11%.
As for `O=C(O)CCCn1c(=O)c2cccn2c2ccc(F)cc21`, the inhibition is -8.92%.
Next, `CC1CCC(NC(=O)c2ccc(N3CCCC3=O)cc2)CC1` (configuration not stated): 56.6% (active); `CN(C)c1nnnn1-c1ccc(Cl)cc1`: 32.8%; `CCn1nc(C(=O)OCC(=O)N2c3ccccc3CC2C)c2ccccc2c1=O` (configuration not stated): -10.9%.
As for `COc1cccc(C(=O)Nc2nc3ccc(S(C)(=O)=O)cc3s2)c1`, the inhibition is 92.7% (active).
Take `O=C(COc1ccc2c(c1)CCC2)N1CCN(c2ccc(F)cc2)CC1`: the inhibition is -11.3%.
Turning to `COc1ccccc1N=C(C)C1=C(O)COC1=O`, the inhibition is -4.84%.
Next, `CC(NC(=O)c1ccco1)c1ccc2c(c1)OCO2` (configuration not stated): -15.1%; `O=C(C1CCN(Cc2ccc(Cl)cc2)CC1)N1CCN(Cc2ccc3c(c2)OCO3)CC1`: -7.69%; `O=C(/C=C/c1ccc([N+](=O)[O-])cc1)NCCSCc1ccco1`: -2.44%.
The figure for `CC(C)c1nnc(NC(=O)COC(=O)/C=C/c2ccc([N+](=O)[O-])cc2)s1` is -13.2%.
The figure for `O=C(c1ccc(F)cc1)N1CCCC(c2nc(-c3cccs3)no2)C1` (configuration not stated) is 16.4%.
As to `CC(=O)N1CCN(CC(c2ccccc2)c2ccccc2)CC1`, the inhibition is -3.73%.
`CCOc1cc(C2/C(=C(/O)c3ccc(S(=O)(=O)N4CCCCC4)cc3)C(=O)C(=O)N2CCOC)ccc1O` (configuration not stated): the inhibition is -10.6%.
Turning to `Cc1ccc(C(=O)NNC(=O)c2cc3cc4ccccc4nc3s2)cc1`, the inhibition is -14.9%.
The figure for `O=Cc1ccc(Oc2cccc(C(F)(F)F)c2)nc1` is 12.2%; for `CSc1ncc(C(=O)NCCCc2ccccc2)c(C)n1` it is 28.3%.
The figure for `COc1ccc(-c2c(C#Cc3ccccc3)c3ccccc3n2C)cc1` is 43.7% (active); for `COc1ccc2[nH]c3nc(SCC(=O)NC4CC4)nnc3c2c1` it is -7.63%; for `CCCc1nnc(NC(=O)CCC(=O)N2CCN(S(=O)(=O)c3ccc(OC)cc3)CC2)s1` it is 4.3%.
Next, `C=CCn1c(C23CC4CC(CC(C4)C2)C3)n[nH]c1=S`: -6.65%; `Cc1ccnc(NC(=O)C2CCN(S(=O)(=O)c3c(C)c(C)cc(C)c3C)CC2)c1`: 8.68%.
On to `COc1ccc(C(=O)N2CCCN(C)CC2)c(OC)c1`, for which the inhibition is -2.8%.
Turning to `CC(C)=CCc1c(O)c(CC=C(C)C)c2occ(-c3ccc(O)cc3)c(=O)c2c1O`, the inhibition was 46.6% (active).
Next, `Cn1c(CCNS(=O)(=O)c2ccc(F)cc2)nnc1SCc1cccnc1`: 16.6%; `CN(C)c1nc(NN)nc(Nc2ccc(F)cc2)n1`: -6.82%; `CCN(CC)c1ccc(/C=N/NC(=O)c2cnccn2)c(O)c1`: 62.2% (active).
Regarding `O=C(NCc1ccccn1)c1cc2ccccc2oc1=O`, the inhibition is 72.4% (active).
Take `Cc1ccc(N(C(=O)CNC(=O)c2ccco2)C(C(=O)NC2CCCC2)c2ccncc2)cc1` (configuration not stated): the inhibition was -7.6%.
Turning to `CC(=O)NC(=S)Nc1ccc(NC(=S)NC(=O)c2ccc([N+](=O)[O-])cc2)cc1`, the inhibition was -11.1%.
Next, `O=C(N/C(=C\c1ccc(O)cc1)C(=O)N1CCCCC1)c1ccccc1`: 11.3%; `Cc1cc(=O)oc2c3c(cc(OCC(=O)NCCC(=O)N[C@@H](C)C(=O)O)c12)OC(C)(C)CC3`: -4.24%.
The figure for `Cc1ccc(SCc2c(C(=O)N/N=C/c3cccnc3)nnn2-c2nonc2N)cc1` is -5.04%.
Next, `Cn1nccc1/C=N\NC(=O)c1ccc(Cl)cc1`: 30.8% (active); `COc1ccc(C(=O)NC2CCN(C(=S)Nc3ccccc3)CC2)cc1`: -2.02%.
For the molecule `S=C(Nc1ccc(Br)cc1Cl)N1CCC2(CC1)OCCO2`, the inhibition was 76.2% (active).
The figure for `Cc1noc(C)c1-c1ccc2ncnc(NCc3ccc4[nH]ccc4c3)c2c1` is 70.1% (active).
Next, `Oc1ccccc1N1CCN(C(=S)NCc2ccccc2)CC1`: 76.8% (active); `CCN1CCN(C(=O)Cn2nc(C)n3c(cc4c(OC)cccc43)c2=O)CC1`: -14.6%.
`O=C(Nc1cccc(Cl)c1Cl)c1ccccc1NC(=O)C1CC=CCC1C(=O)O` (configuration not stated): the inhibition was 35.7% (active).
In the case of `O=C(O)c1ccccc1C(=O)NC1=NN(c2ccccc2)CC1`, the inhibition was 3.05%.
Next, `COC(=O)c1cc(NC(=O)c2ccco2)ccc1N1CCOCC1`: -9.27%; `CCc1nc2ccc(C(=O)N3CCN(c4cccc(Cl)c4)CC3)cc2nc1CC`: -14%.
For `CCN(CC)C(=O)COc1coc(CN2CCN(Cc3ccccc3)CC2)cc1=O`, the inhibition was -10.1%.
As to `COc1ccc(CNC(=O)CSc2n[nH]c(N)n2)cc1OC`, the inhibition was 0.155%.
Regarding `COc1cccc(NC(=O)CN(C)C(=O)c2ccccc2CCc2ccccc2)c1`, the inhibition was 16.1%.
Next, `CSc1ccc(CCNC(=O)CS(=O)(=O)Cc2nc(-c3ccccc3F)oc2C)cc1`: -3.45%.
Next, `CS(=O)(=O)C1=NN2C(=N)/C(=C\c3ccc(OCCOc4ccccc4)cc3)C(=O)N=C2S1`: 13.4%.
The figure for `Cc1ccc(C(=O)Nc2cccc3ncccc23)cc1[N+](=O)[O-]` is 11.7%.
Consider `CCOC(=O)c1ccc(-c2ccc(C(=O)Nc3cccnc3)o2)cc1`, for which the inhibition was 73.3% (active).
`NC(=O)c1cc(S(=O)(=O)N2CCCC2)ccc1OCc1ccc(F)cc1`: the inhibition was -10.2%.
